Assay outcomes deposited in PubChem BioAssay by several laboratories.
rCAG binder – binders of r(CAG) RNA repeats, primary screen, biochemical, fluorescence. actives 1.3% (n = 370,000). inhibition, % at 3 µM. r(CAG) RNA repeat, TO-PRO-1 dye displacement fluorescence. AID 651821, 2012;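 active = inhibition above the plate cutoff, the mean of all test compounds on that plate plus 3 SD, cut at about 35% in these data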;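 note: higher means more dye released from RNA so lower well fluorescence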
PRMT1 inh – PRMT1 methyltransferase inhibitors, primary screen, biochemical, fluorescence polarization | Protein arginine N-methyltransferase 1 (Homo sapiens), Q99873 | recombinant PRMT1, activity-based probe fluorescence polarization | inhibition, % at 2.79 µM | actives 1.3% (n = 370,000) | AID 652257, 2013;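 active = inhibition above about 21% made by adding two undisclosed values, limit read from the data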
ABHD5-PLIN5 inh – ABHD5-PLIN5 interaction inhibitors, primary screen, cell lysate, split luciferase complementation, luminescence | Split G. princeps luciferase complementation, 4 h | inhibition, % at 4 µM | actives 0.78% (n = 360,000) | AID 602281, 2012;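 active = inhibition above the mean inhibition across every tested compound plus 3 SD, cut at about 22% in these data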
ALR inh – inhibitors of human ALR sulfhydryl oxidase, primary screen, biochemical, H2O2 detection, HRP-luminol luminescence, single point; FAD-linked sulfhydryl oxidase ALR (Homo sapiens), P55789; purified ALR, DTT oxidation; inhibition, % (concentration not given with the values); actives 3.8% (n = 290,000); AID 485317, 2010;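 active = mean replicate inhibition above about 79%, with every replicate also reaching it, limit read from the data; inconclusive = only one of the two criteria met; inactive = mean below limit and not every replicate reaching it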
LANA-H2A inh – blockers of LANA interaction with H2A/H2B – biochemical, FP readout, HTS, primary screen | Protein LANA1 (Human herpesvirus 8 type P (isolate GK18)), Q9QR71 | cell-free LANA-H2A/H2B peptide, fluorescence polarization | inhibition, % (concentration not given with the values) | actives 0.6% (n = 320,000) | AID 2629, 2010; in the data active = inhibition mostly above about 10%, no sharp cut-off; inactive = mostly below about 6.7%
Target sequence (Q9QR71 whole entry, looked up): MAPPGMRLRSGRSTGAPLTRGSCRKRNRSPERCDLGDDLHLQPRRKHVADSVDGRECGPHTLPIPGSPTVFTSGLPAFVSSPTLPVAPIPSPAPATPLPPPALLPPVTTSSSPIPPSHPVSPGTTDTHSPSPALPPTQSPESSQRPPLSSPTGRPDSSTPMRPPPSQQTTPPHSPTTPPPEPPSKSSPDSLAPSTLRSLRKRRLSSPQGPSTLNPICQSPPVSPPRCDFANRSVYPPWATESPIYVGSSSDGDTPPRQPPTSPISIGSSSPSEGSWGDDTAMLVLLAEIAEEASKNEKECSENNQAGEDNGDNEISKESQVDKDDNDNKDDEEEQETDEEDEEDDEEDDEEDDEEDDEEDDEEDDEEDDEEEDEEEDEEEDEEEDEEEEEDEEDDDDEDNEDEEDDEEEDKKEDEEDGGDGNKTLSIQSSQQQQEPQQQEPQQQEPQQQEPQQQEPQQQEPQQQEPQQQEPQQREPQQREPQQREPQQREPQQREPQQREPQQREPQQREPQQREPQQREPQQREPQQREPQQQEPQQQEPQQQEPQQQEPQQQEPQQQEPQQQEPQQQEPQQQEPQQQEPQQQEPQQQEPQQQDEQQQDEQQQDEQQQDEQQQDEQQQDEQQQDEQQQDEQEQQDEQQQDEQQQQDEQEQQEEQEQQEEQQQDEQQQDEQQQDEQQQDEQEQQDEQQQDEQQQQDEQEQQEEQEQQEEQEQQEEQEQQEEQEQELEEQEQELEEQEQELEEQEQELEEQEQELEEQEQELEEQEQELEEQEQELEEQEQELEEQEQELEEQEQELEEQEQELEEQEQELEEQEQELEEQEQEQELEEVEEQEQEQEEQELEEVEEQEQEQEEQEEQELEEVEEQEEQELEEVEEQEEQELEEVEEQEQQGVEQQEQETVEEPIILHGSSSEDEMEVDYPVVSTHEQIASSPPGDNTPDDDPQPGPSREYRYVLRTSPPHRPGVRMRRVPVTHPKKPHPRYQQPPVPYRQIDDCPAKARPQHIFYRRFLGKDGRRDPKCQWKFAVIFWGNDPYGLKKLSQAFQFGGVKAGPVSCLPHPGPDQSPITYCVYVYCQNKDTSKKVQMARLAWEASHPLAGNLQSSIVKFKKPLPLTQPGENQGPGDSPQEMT
Rtt109 HAT inh – inhibitors of C. albicans Rtt109/Vps75 HAT, primary screen, biochemical, ThioGlo CoA-SH fluorescence, plate reader | Histone acetyltransferase RTT109 (Candida albicans (strain SC5314 / ATCC MYA-2876)), … | purified Rtt109/Vps75, 4 h | inhibition, % at 34.9 µM | actives 0.16% (n = 330,000) | AID 540336, 2011;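 active = inhibition of at least 50% in every replicate; inconclusive = best replicate reaches 50% inhibition but some replicates fall short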
PRMT1 confirm – PRMT1 methyltransferase inhibitors, confirmation, biochemical, fluorescence polarization, triplicate | recombinant His-PRMT1, activity-based probe fluorescence polarization | inhibition, % at 2.79 µM | shares compounds with PRMT1 inh | actives 42% (n = 3,300);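 active = mean inhibition across replicates above the hit cutoff derived for the earlier primary screen, cut at about 22% in these data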
Each line names hits and unclear results; the compound was inactive in the other large screens (follow-up assays come after a bar, where shown); ! = not confirmed by another sample. Most compounds without a hit are left out; they make up all but 5.9% or so of the library.

S=c1[nH]nc(-c2cc3ccccc3o2)n1Cc1ccccc1	PRMT1 inh 25 | PRMT1 confirm inactive
COCCN(CCOC)Cc1c(O)ccc2c1O/C(=C\c1ccco1)C2=O	PRMT1 inh 31 | PRMT1 confirm 27
O=C1/C(=C/c2ccco2)Oc2c1ccc(O)c2CN1CCCCC1	PRMT1 inh 35 | PRMT1 confirm 47
CCOC(=O)[C@]12CCCCC/C=C\1N(CCc1ccc(Cl)cc1)C(=O)[C@H]2CC(=O)NCc1ccc(C)o1	none (no result: ABHD5-PLIN5 inh, ALR inh, LANA-H2A inh, Rtt109 HAT inh)
O=c1[nH]c2c(s1)C(c1ccco1)C1C3CCC(C3)C1S2 (stereo not drawn)	PRMT1 inh 39 (no result: ALR inh) | PRMT1 confirm inactive
CN(C)CCn1c2c(c(SCC(=O)Nc3cccc4ccccc34)nc1=O)CCCC2	none (no result: Rtt109 HAT inh)
Oc1ccc(/C=N/n2c(-c3ccco3)csc2=Nc2cccnc2)c(O)c1	PRMT1 inh 29 | PRMT1 confirm inactive
Nc1nc(SCC(=O)Nc2ccc([N+](=O)[O-])cc2Br)n[nH]1	none
CCS(=O)(=O)Nc1ccc2c(c1)C(=O)N(C)[C@@H]1CC[C@H](CC(=O)N3CCCCC3)O[C@H]1CO2	none (no result: ABHD5-PLIN5 inh, ALR inh, LANA-H2A inh, Rtt109 HAT inh)
CCC(C)(C)n1nnnc1C(c1ccc2ncccc2c1)N1CCN(c2ccc(O)cc2)CC1 (stereo not drawn)	PRMT1 inh 27, ALR inh 100 | PRMT1 confirm inactive
Cc1ccc(/C=N/NC(=O)c2cccc(S(=O)(=O)Nc3ccccc3Cl)c2)s1	none
O=[N+]([O-])c1ccc(N2CCN(Cc3ccccc3)CC2)c2c1no[n+]2[O-]	PRMT1 inh 54 (no result: ALR inh, LANA-H2A inh, Rtt109 HAT inh) | PRMT1 confirm inactive
Cc1ccc2nc(-c3ccccc3)c(-c3ccccc3)nc2c1	none
Oc1c(C=C2N=c3ccccc3=N2)sc(=S)n1-c1ccc(F)cc1	PRMT1 inh 41! | PRMT1 confirm inactive
CSc1ccc(NC(=O)CSc2nc3[nH]c(=O)cc(O)c3s2)cc1	rCAG binder 56, PRMT1 inh 48, ALR inh 99 (no result: LANA-H2A inh) | PRMT1 confirm inactive
O=[N+]([O-])c1ccc(N2CCN(Cc3ccccc3)CC2)s1	Rtt109 HAT inh inconclusive
Cc1cc(C(=O)NCC(=O)OCC(=O)NCC2CCCO2)ccc1[N+](=O)[O-] (stereo not drawn)	none
O=C(Nc1nc(-c2ccco2)c(-c2ccco2)s1)C1CC(=O)N(c2ccc3c(c2)OCCO3)C1 (stereo not drawn)	PRMT1 inh 38, ABHD5-PLIN5 inh 33 | PRMT1 confirm inactive
COc1ccc(CCC2=NCCN2C(CC(C)C)c2nc3ccccc3[nH]2)cc1 (stereo not drawn)	none (no result: ALR inh, LANA-H2A inh, Rtt109 HAT inh)
S=C(NCc1cccs1)Nc1cccc(Cl)c1	none (no result: rCAG binder, PRMT1 inh)
C#CCNC(=O)C[C@H]1C[C@@]2(C(=O)OC)C(=C[C@H](C(C)C)O[C@@H]2C2CC2)N(Cc2cccc3ccccc23)C1=O	none (no result: ABHD5-PLIN5 inh, ALR inh, LANA-H2A inh, Rtt109 HAT inh)
Cc1ccc(Nc2c(-c3ccc(N4CCOCC4)cc3)nc3ncccn23)cc1	none
CN(CCC#N)c1ccc(/C=C(\C#N)c2ccccn2)cc1	PRMT1 inh 194 | PRMT1 confirm inactive
COc1ccc(Cn2ccc3ccc(-c4ccc5ccn(C(=O)c6ccc(C)cc6)c5c4)cc32)cc1	none (no result: ABHD5-PLIN5 inh, ALR inh, LANA-H2A inh, Rtt109 HAT inh)
CCN(Cc1ccccc1)c1ccc(/C=C(\C#N)c2ccccn2)cc1	PRMT1 inh 57 | PRMT1 confirm inactive
O=C(CC1Sc2ncnn2C1=O)Nc1ccc(Br)cc1 (stereo not drawn)	PRMT1 inh 53 | PRMT1 confirm 54
CC(=O)N1CCCN(C(=O)Cn2cnc3ccccc3c2=O)CC1	none (no result: ABHD5-PLIN5 inh, ALR inh, LANA-H2A inh, Rtt109 HAT inh)
O=[N+]([O-])c1ccc(Sc2cccc[n+]2[O-])c2nonc12	PRMT1 inh 88, ABHD5-PLIN5 inh 86, Rtt109 HAT inh 123 (no result: ALR inh, LANA-H2A inh) | PRMT1 confirm 91
